Pin1 inhibitor: inhibitors of human Pin1. Q13526. Pin1 FP peptide displacement, HiFluor488, 10 min. Potency, µM (doses to about 115 µM), for the others: at the top dose activity, negative = inhibition, hits mostly inhibitors. 390,000 compounds, 0.009% hits; active = well fitted inhibition curve with a large enough effect in the polarisation, with a control signal flat, not every such curve was filed as active; inconclusive = small, poorly fitted or top-dose-only effect, or effect the other way, or a change in a side signal; inactive = no such curve, though single readings can be large or run the other way; the % refers to the polarisation; note: potency is the fitted concentration of half-maximal effect
Target sequence (Q13526 whole entry, looked up): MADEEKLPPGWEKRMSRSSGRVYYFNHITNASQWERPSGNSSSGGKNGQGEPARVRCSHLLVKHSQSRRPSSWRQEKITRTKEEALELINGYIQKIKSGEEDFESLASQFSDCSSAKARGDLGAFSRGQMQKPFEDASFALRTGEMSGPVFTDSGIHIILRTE
Tb PGK inh: T. brucei PGK inhibition | P07378 | PGK/GAPDH coupled, Kinase-Glo luminescence, 60 min | Potency, µM (highest dose often 57.5 µM), inactives show at the top dose activity change, negative = inhibition, most hits filed as inhibitors | 380,000 compounds, 0.043% hits | AID 602233; note: potency is the fitted concentration of half-maximal effect; nearly all actives have a fitted effect of over 60% in size
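Luminescent ATP detection (Kinase-Glo Plus) follows a 60-minute room-temperature incubation, with wells lacking PGK as controls. Buffer: 100 mM TEA (pH 7.6), 5 mM MgCl2, 0.01% Tween-20. Coupling enzyme GAPDH (100 nM final) supplies unstable 1,3-BPG in-well.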
PI4K2A block: PI4K2A (human) kinase inhibition | activity change, negative = inhibition, % at 76.9 µM | purified PI4K2A, ADP-Glo luminescence, 1 h; stronger effect = lower value | AID 1346378 | 420,000 compounds, 0.13% hits; in the data active = activity change below about -50%; inconclusive = mostly about -30% to -49%;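 note: -100% = wells without enzyme as full effect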
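In this quantitative HTS, ADP production by PI4K2A was quantified luminescently after 1 h at ambient temperature; 100 microM adenosine served as plate-quality control.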
Tb PFK block: T. brucei PFK enzyme inhibition; O15648; T. brucei PFK, ADP-Glo luminescence; Potency, µM (top dose mostly 57.5 µM), inactives show at the top dose activity, negative = inhibition, usual class: inhibitors; 330,000 compounds, 0.17% hits; AID 485367;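 note: potency is the fitted concentration of half-maximal effect; 0% = uninhibited 1x PFK enzyme wells and -100% = no-enzyme wells; nearly all actives have a fitted effect of over 60% in size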
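1.25 nM PFK with 0.5 mM F6P and 0.1 mM ATP in 0.1 M TEA pH 8.0, 5 mM MgCl2, incubated 45 min at room temperature; ADP measured by ADP-Glo luminescence; compounds titrated up to 57 uM.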
PI5P4K alpha inh: inhibitors of human PI5P4K alpha. P48426. PI5P4Kalpha enzyme, ADP-Glo luminescence, 60 min; stronger effect = lower value. max response, %. 330,000 compounds, 1.2% hits; active = max response of -50% or lower; inconclusive = between -30% and -50%; inactive = -30% or higher; note: value at the top dose of about 77 µM
Target sequence (P48426 whole entry, looked up): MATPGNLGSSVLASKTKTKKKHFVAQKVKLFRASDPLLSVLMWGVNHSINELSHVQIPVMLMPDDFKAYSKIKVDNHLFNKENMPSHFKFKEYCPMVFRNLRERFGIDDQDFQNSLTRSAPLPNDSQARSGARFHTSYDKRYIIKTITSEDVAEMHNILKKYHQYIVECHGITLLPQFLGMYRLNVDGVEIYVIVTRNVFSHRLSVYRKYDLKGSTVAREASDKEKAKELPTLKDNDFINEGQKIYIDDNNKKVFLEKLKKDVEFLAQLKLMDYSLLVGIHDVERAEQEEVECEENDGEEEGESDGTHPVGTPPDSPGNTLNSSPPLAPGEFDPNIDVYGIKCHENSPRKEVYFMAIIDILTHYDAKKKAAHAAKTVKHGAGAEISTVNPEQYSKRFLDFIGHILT
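Controls without substrate or without enzyme flank wells where PI5P4Kalpha converts substrate using 5 microM ATP (final). Incubation lasts 60 minutes at room temperature; ADP formed is read by ADP-Glo luminescence.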
* marks the source's active call; other numbers are inactive results; i = inactive; ? = inconclusive; · = not tested or not shown; [ ] = remark or other dose. Only a selection was taken, and hits are over-represented in it overall. Unless noted, calls come from the whole dose curve; as a rule, active = well fitted curve in the direction sought with a large enough effect; inconclusive = small, poorly fitted or top-dose-only effect, or another doubt; inactive = no such curve, though single readings can be large; an effect the other way counts as inactive or inconclusive. Unless noted, % is set by controls: 0 for no effect and ±100 for the full control effect.

SMILES	Pin1 inhibitor	Tb PGK inh	PI4K2A block	Tb PFK block	PI5P4K alpha inh
Cc1ccc(NS(=O)(=O)c2cc3c(cc2Cl)CCC(=O)N3)cc1C	-1.3%	·	·	·	·
O=C(CSc1nnc(-c2cccnc2)n1-c1ccc(Cl)cc1)Nc1cccc2ccccc12	·	·	4.0	·	·
COC(=O)[C@]12C[C@H](CC(=O)N3CCSCC3)C(=O)N(Cc3ccco3)C1=C[C@H](COCc1ccccc1)O[C@@H]2C	·	·	1.9	·	·
N#CC1=C(N)Oc2n[nH]c(-c3cccs3)c2C1c1ccoc1 (stereo not given)	-1.0%	-3.6%	-18.0	-0.1%	-55.3*
COC(=O)C1=C(C)N(CCCC(=O)O)C(=O)NC1c1ccc(Br)cc1 (stereo not given)	-5.8%	i	-6.2	0.3%	-99.1*
CCS(=O)(=O)c1ccc2oc(Nc3cc(C)cc(C)c3)nc2c1	-0.7%	-6.0%	-1.5	-1.7%	·
O=C(CCN1C(=O)/C(=C/c2ccco2)SC1=S)Nc1ccc(C(=O)O)c(O)c1	?	?	-7.3	?	-62.6*
Cc1ccc(-c2[nH]nc3c2C(c2ccsc2)C(C#N)=C(N)O3)cc1 (stereo not given)	-3.2%	-2.8%	-0.5	1.5%	-52.0*
COc1ccc(N2CSC3=C(C#N)C(c4cc(OC)ccc4OC)CC(=O)N3C2)c(OC)c1 (stereo not given)	50.6%	-1.8%	-26.6	-4.0%	-84.6*
CC(C(O)c1ccccc1)N(C)CCOC(c1ccccc1)c1ccccc1 (stereo not given)	·	·	-0.3	·	·
COc1cccc(C2c3c(ncn(-c4ccccc4-c4ccccc4)c3=N)Oc3ccc4ccccc4c32)c1 (stereo not given)	17.1%	·	·	·	·
CNC(=S)N/N=C(\C)c1ccc2c(c1)OCCO2	-5.7%	3.9%	-4.8	0.3%	-75.6*
CNC(=S)N/N=C(\C)c1ccc2c(c1)OCO2	-10.5%	-8.6%	-2.5	0.6%	-65.1*
CCOC(=O)c1cc(C#N)c(=S)[nH]c1C	?	-7.0%	4.3	-14.8%	-26.3
Cc1cc(N)ccc1N1CCCC1	?	i	?	26.4%	-72.0*
CCOC(=O)[C@]12CCCC=C1N(CCCOC)C(=O)[C@@H]2CC(=O)N1CCC(c2ccccc2)CC1	·	·	0.6	·	·
CCC1=NN2C(=N)/C(=C/c3ccc(OS(=O)(=O)c4ccc(C)cc4)c(OC)c3)C(=O)N=C2S1	-23.7%	-0.4%	-2.2	3.9%	-16.1
N=C1CCC(=N)c2c1c(O)c1ccccc1c2O	?	-24.8%	?	-17.6%	-71.8*
Cc1ccc(NS(=O)(=O)c2ccc(-c3ccccc3)cc2)cc1C	-11.8%	·	·	·	·
CC1=C(C)CS(=O)N(c2ccc(S(N)(=O)=O)cc2)C1 (stereo not given)	-2.5%	2.5%	-51.6*	-8.7%	5.2
Cc1nc(S/C(=C\c2ccc(OCc3ccccc3Cl)cc2)C(=O)O)n[nH]1	-3.8%	-0.4%	-5.1	-8.1%	?
CN1CCN(c2ccc(Nc3nn4c(=O)c5ccccc5nc4s3)cc2)CC1	-33.8%	·	·	·	·
CCOC(=O)[C@@]12CCCC3=C1N(CCC3)C(=O)[C@H]2CC(=O)N1CCCCC1	·	·	-1.1	·	·
CN1[C@@H](Cc2ccccc2)COc2cc(F)ccc2S1(=O)=O	·	·	-6.0	·	·
Cc1cc(C)c(C#N)c(SCc2ccc(F)cc2)n1	-8.4%	i	-0.5	2.4%	-5.5
SMILES	Pin1 inhibitor	Tb PGK inh	PI4K2A block	Tb PFK block	PI5P4K alpha inh
C/C(=N\NC(=O)c1cc2ccccc2cc1O)c1cc2ccccc2o1	24.6%	-2.2%	-6.2	1.6%	-91.2*
C=C1[C@@H]2CC[C@H]3[C@]4(C)[C@@H](O)CC[C@@](C)(C(=O)OC)[C@H]4C[C@H](O)[C@]3(C2)[C@H]1O	·	·	2.4	·	·
Cc1ccc(N2C(=O)c3ccccc3C2C(=O)c2cc(C)ccc2O)cc1 (stereo not given)	-0.1%	-6.8%	1.0	?	3.9
COc1cc(/C=C2/C(=O)NN(c3ccc(Cl)c(Cl)c3)C2=O)cc([N+](=O)[O-])c1O	?	-19.3%	-8.2	?	-88.3*
O=C(COc1ccc([N+](=O)[O-])cc1)Nc1nnc(-c2cccnc2)s1	?	-27.4%	-27.5	-7.6%	-65.9*
COc1ccc(C(=O)CCC(=O)Nc2cc(Cl)c(O)c(Cl)c2)cc1	54.0%	-11.2%	-2.0	-5.1%	-76.9*
CC1=C(C(=O)OCc2ccccc2)C(c2cccs2)NC(=O)N1CCCC(=O)O (stereo not given)	-1.5%	-0.6%	0.3	-12.9%	-66.4*
N#CC1=C2SCN(Cc3ccco3)CN2C(=O)CC1c1cccc2ccccc12 (stereo not given)	-9.4%	-0.4%	-5.4	-16.9%	-59.8*
CC(C)(C)OC(=O)Cc1nnc(C(C(=O)OCc2ccccc2)c2ccccc2)o1 (stereo not given)	2.5%	·	·	·	·
CC(/C=C1\SC(=S)N(CCC(=O)Nc2cccc(C(=O)O)c2)C1=O)=C\c1ccccc1	-28.6%	-15.8%	-3.2	1.4%	-76.7*
CSc1nc(C)cc(C)c1C#N	-12.6%	-7.4%	3.0	0.7%	-50.1*
O=C(Cn1c(-c2cncs2)nc2ccccc21)N1CCCCC1	·	·	23.5	·	·
CC(=O)Nc1nc(C)c(C(C)(C)C)s1	-8.4%	i	0.6	0.0%	5.6
COc1cc(N=c2ssnc2Cl)cc(OC)c1	9.3%	-5.6%	2.5	?	-79.1*
COc1ccc(-c2n[nH]c(=S)o2)c(OC)c1	2.1%	6.4%	-7.6	1.9%	-85.7*
COc1ccc(C(=O)Nc2ccc(S(=O)(=O)N3CCc4ccccc43)cc2)cc1	19.9%	-5.5%	1.1	·	-8.6
COc1ccc(-n2c(C)cc(C=O)c2C)cc1Cl	-0.6%	-8.0%	-4.5	0.5%	1.8
CN(C)C(=S)Nc1cccc(-c2n[nH]c(=S)o2)c1	-0.3%	-3.5%	-2.6	0.8%	-20.6
COC/C=C/C1=CC2=CC(=O)C(C)(OC(=O)C3CCCC3)C(=O)C2=CO1 (stereo not given)	?	-17.7%	-26.9	-7.1%	-65.4*

Screening data: PubChem, National Center for Advancing Translational Sciences (NCATS)
